# Test results published in PubChem BioAssay (NCATS).
# Inconclusive results are not listed. Unmarked numbers belong to inactive results. The source made the active and inactive calls. The call rests on the fitted dose curve; in most records, active means well fitted curve in the direction sought with a large enough effect; inconclusive means small, poorly fitted or top-dose-only effect, or another doubt; inactive means no such curve, though single readings can be large or run the other way.
# Target: Ferritin light chain (Equus caballus) (UniProt P02791)
# Sequence (P02791 2-175 limits assumed): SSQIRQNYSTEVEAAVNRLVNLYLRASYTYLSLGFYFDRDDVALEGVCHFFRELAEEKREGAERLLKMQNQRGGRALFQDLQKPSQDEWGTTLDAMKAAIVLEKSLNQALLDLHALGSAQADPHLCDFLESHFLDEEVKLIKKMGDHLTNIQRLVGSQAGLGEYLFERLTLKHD
# Assay: qHTS Validation Assay for Identification of Novel General Anesthetics (AID 2323)
# Details: horse apoferritin, anesthetic-site fluorescent probe displacement; series mostly up to 76.9 µM; activity change, negative = inhibition: at the top concentration
# Description: Source: NIH Chemical Genomics Center [NCGC]
# Assay Submitter: Roderic Eckenhoff, University of Pennsylvania
# Screening Center PI: Christopher P. Austin, NIH
# Probe Development: NIH Chemical Genomics Center [NCGC]
# Anesthetic development has remained a largely empirical process. There are growing concerns about the cognitive effects of known general anesthetics and acceleration of the onset of neurodegenerative disease. The compounds' toxicity and multiple specific binding targets in the mammalian brain [4] has made them less attractive as drug leads. In this assay, a GABAergic mimetic model system, apoferritin and a profluorescent 1-aminoanthracene ligand (1-AMA), was used to construct a competitive binding assay for identification of novel general anesthetics. The assay was validated for 1-AMA using other known anesthetics, such as isoflurane (CID:3763) and propofol (CID: 4943), [6].
# [1] S.L. Bianchi, T. Tran, C. Liu, S. Lin, Y. Li, J.M. Keller, R.G. Eckenhoff, and M.F. Eckenhoff, Brain and behavior changes in 12-month-old Tg2576 and nontransgenic mice exposed to anesthetics. Neurobiol Aging 29 (2008) 1002-10.
# [2] Z. Xie, Y. Dong, U. Maeda, R.D. Moir, W. Xia, D.J. Culley, G. Crosby, and R.E. Tanzi, The inhalation anesthetic isoflurane induces a vicious cycle of apoptosis and amyloid beta-protein accumulation. J Neurosci 27 (2007) 1247-54.
# [3] P. Honegger, and J.M. Matthieu, Selective toxicity of the general anesthetic propofol for GABAergic neurons in rat brain cell cultures. J Neurosci Res 45 (1996) 631-6.
# [4] M.F. Eckenhoff, K. Chan, and R.G. Eckenhoff, Multiple specific binding targets for inhaled anesthetics in the mammalian brain. J Pharmacol Exp Ther 300 (2002) 172-9.
# [5] C.A. Butts, J. Xi, G. Brannigan, A.A. Saad, S.P. Venkatachalan, R.A. Pearce, M.L. Klein, R.G. Eckenhoff, and I.J. Dmochowski, Identification of a fluorescent general anesthetic, 1-aminoanthracene. Proc Natl Acad Sci U S A 106 (2009) 6501-6.
# [6] W.A. Lea, J. Xi, A. Jadhav, L. Lu, C.P. Austin, A. Simeonov, and R.G. Eckenhoff, A high-throughput approach for identification of novel general anesthetics. PLoS One 4 (2009) e7150.
# Three uL of reagents (free 1-AMA (50% saturated solution of 1-aminoanthracene
# in PBS) in columns 3, 4 as negative control and 1-AMA/apoferritin mixture (10 uM horse-spleen apoferritin in 50% saturated 1-aminoanthracene in PBS) in columns 1, 2, 5-48) was dispensed into 1536-well Greiner black assay plates. Compounds (23 nL) were transferred via Kalypsys pintool equipped with 1,536-pin array (10 nL slotted pins, V&P Scientific, San Diego, CA). Titration of the positive control, propofol, were delivered via pin transfer from separate control plates to the 2nd column of each assay plate. The starting concentration of the control, dissolved in DMSO, was at 160 mM, followed by two-fold dilution points in duplicate, for a total of 16 concentrations. The plates were incubated for 10 min at room temperature, and then read on an EnVision HTS multilabel reader (Perkin-Elmer, Waltham, MA) (end point read, 3 min/plate) using Fura2 BFP excitation filter (380 nm, bandwidth 10 nm) and fluorescein emission filter (535 nm, bandwidth 25 nm) set. A LANCE/DELFIA dichroic mirror with a cutoff wavelength at 400 nm was used to maximize signal accuracy and strength. Vehicle-only plates, with DMSO being pin-transferred to the entire column 5-48 compound area, were inserted uniformly at the beginning and the end of each library in order to monitor for and record any shifts in the background. Activity was computed as the normalized fluorescence response relative to free 1-AMA and 1-AMA/apoferritin complex values. Concentration-effect relationships were derived by using curve fitting algorithms developed in-house (http://ncgc.nih.gov/pub/openhts/). A four parameter Hill equation was fitted to the concentration-response data by minimizing the residual error between the modeled and observed responses.
# On the % scale 0 is the no-effect control and ±100 the full control effect; potency means the concentration at half of the fitted maximal effect.
Compound,"activity change, negative = inhibition [%]",Potency
O=C(Nc1cccc(C(=O)Nc2ccc(S(=O)(=O)O)c3cc(S(=O)(=O)O)cc(S(=O)(=O)O)c23)c1)Nc1cccc(C(=O)Nc2ccc(S(=O)(=O)O)c3cc(S(=O)(=O)O)cc(S(=O)(=O)O)c23)c1,-9.56,
CC(COc1ccc(/C=C/c2ccccc2)cc1)[N+](C)(C)C (stereo not given),27.4,
O=C(O)c1cc(=O)c2c(Cl)cc(Cl)cc2[nH]1,11.7,
CCCCC/C=C\CC(O)/C=C/c1cccc(CC(O)CCCCO)n1 (stereo not given),-3.6,
Cc1ccc(C(=O)O[C@H](C(=O)O)[C@@H](OC(=O)c2ccc(C)cc2)C(=O)O)cc1 (tested in a mixture with another compound),-2.76,
CC(C)NCC(O)COc1cccc2ccccc12 (stereo not given),-5.19,
O=c1[nH]c2cc(Cl)c(Cl)cc2[nH]c1=O,144,
CN1CCc2cc(NC(=O)Nc3cccnc3)ccc21,-12,
CN1[C@@H](CC(=O)c2ccccc2)CCC[C@H]1C[C@H](O)c1ccccc1,-15.3,
NC(CCCP(=O)(O)O)C(=O)O (stereo not given),-4.68,
N=C(N)SCCc1ccc(CCSC(=N)N)cc1,-8.88,
COc1ccccc1CNCCCCCCNCCCCCCCCNCCCCCCNCc1ccccc1OC,-12.7,
O=C(O)CCCC[C@@H]1CCSS1,-5.78,
CN1CCC[C@H]1c1cccnc1,-4.55,
COc1cccc(OC)c1OCCNCC1COc2ccccc2O1 (stereo not given),-10.6,
CC12C(=O)OC(=O)C1(C)C1CCC2O1 (stereo not given),-13.8,
NCCCCC(=O)O,-0.656,
CO/N=C(\C(=O)N[C@@H]1C(=O)N2C(C(=O)O)=C(COC(C)=O)CS[C@H]12)c1csc(N)n1 (stereo in doubt),-1.96,
NCCCS(=O)(=O)O,-8.74,
C=C/C(C)=C/[C@@]1(C)SC(=O)C(C)=C1O,-11.2,

Compound,"activity change, negative = inhibition [%]",Potency
c1cnc2c(c1)ccc1cccnc12,-5,
N.N.O=C(O)C1(C(=O)O)CCC1.[Pt],-8.09,
O=C(O)/C=C/C(O)c1ccc(Cl)cc1 (stereo not given),-3.19,
COc1cccc(C(=O)NCCN2CCN(c3ccc(Cl)cc3)CC2)c1,38.8,
NC(=O)C(=O)O,0.341,
COc1cc2c(CCNC(C)=O)c[nH]c2cc1Cl,-5.98,
O=C(/C=C/c1ccc(O)cc1)c1ccc(O)cc1O,-5.22,
NCCCCCCCCCCN,-1.85,
C=C[C@@H]1CN2CC[C@@H]1C[C@H]2[C@H](O)c1ccnc2ccc(OC)cc12,-3.78,
Clc1ccc(N2CCN(Cc3c[nH]c4ncccc34)CC2)cc1,62.4,
NCCSSCCN,-4.32,
O=S(=O)(c1cccc2c(I)cccc12)N1CCCNCC1,-5.9,
Oc1ccccc1O,-8.06,
CC1(C)CCC=[N+]1[O-],-2.74,
S=C(S)OC1CC2CC1C1CCCC21 (stereo not given),,17.8 µM (active)
CC(=O)SCC[N+](C)(C)C,-1.93,
C[C@@H](CN1CCC(Cc2ccccc2)CC1)[C@@H](O)c1ccc(O)cc1,-16.7,
CC1CN(S(=O)(=O)c2cccc3cnccc23)CCN1 (stereo not given),-2.58,
Cc1ccccc1CNc1ncnc2c1ncn2C1OC(CO)C(O)C1O (stereo not given),-2.78,
CN=c1nc(-c2ccccc2)n(-c2ccccc2)s1,-14.5,
